Results published in paper PMC5540273 (PLoS ONE, 2017).

Key:
Details in all cases: concentration: 1 μM, replicates: in singlicate; n = 1
PRKR = test system: T1, PRKR
T1 construct: gene EIF2AK2

PRKX = test system: PRKX
PRP4 = test system: PRP4
PYK2 = test system: T2, PYK2
T2 construct: gene PTK2B

QSK = test system: QSK
RAF1 = test system: RAF1
RET = test system: RET
RIOK1 = test system: RIOK1
RIOK2 = test system: RIOK2
RIOK3 = test system: RIOK3
RIPK1 = test system: RIPK1
RIPK2 = test system: RIPK2
RIPK4 = test system: RIPK4
RIPK5 = test system: RIPK5
ROCK1 = test system: ROCK1
ROCK2 = test system: ROCK2
ROS1 = test system: ROS1
[1] = test system: RPS6KA4(Kin.Dom.1-N-terminal)
[2] = test system: RPS6KA4(Kin.Dom.2-C-terminal)
[3] = test system: RPS6KA5(Kin.Dom.1-N-terminal)
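Further: KINOMEscan kinase panel screen.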

Structure (SMILES)	%Inh (PRKR) [%]	%Inh (PRKX) [%]	%Inh (PRP4) [%]	%Inh (PYK2) [%]	%Inh (QSK) [%]	%Inh (RAF1) [%]	%Inh (RET) [%]	%Inh (RIOK1) [%]	%Inh (RIOK2) [%]	%Inh (RIOK3) [%]	%Inh (RIPK1) [%]	%Inh (RIPK2) [%]	%Inh (RIPK4) [%]	%Inh (RIPK5) [%]	%Inh (ROCK1) [%]	%Inh (ROCK2) [%]	%Inh (ROS1) [%]	%Inh [1] [%]	%Inh [2] [%]	%Inh [3] [%]
COC(=O)c1cccc(NC(=O)NCCNc2ccnc(Nc3ccc(F)cc3)n2)c1 [GSK1379883]	0	4	46	0	0	11	0	23	0	31	22	0	2	0	25	5	17	23	0	22
Cl.c1ccc(Cn2ccc3cc(Nc4ncnc5ccccc45)ccc32)cc1 [GW275568]	0	17	0	0	0	20	15	20	0	0	26	54	21	32	1	0	14	4	0	6
NC(=O)c1sc(-n2cnc3ccccc32)cc1OCc1ccccc1F [GSK1024306]	0	3	2	40	0	0	24	77	79	65	0	13	0	0	85	86	4	17	0	17
O=C(Nc1n[nH]c2nc(-c3ccco3)c(Br)cc12)c1ccc(CN2CCCC2)cc1.O=C(O)[C@H](O)[C@@H](O)C(=O)O [SB-742352]	0	0	0	42	0	17	28	0	0	0	33	47	0	0	0	0	12	10	8	0
CC(C)(C)OC(=O)NC1CCCN(c2cc(-c3ccc4c(N)n[nH]c4c3)nc(N)n2)C1 (centres unmarked) [GSK2286096]	0	21	0	0	5	7	0	23	27	23	0	8	14	0	0	0	0	0	0	0
CCCc1ccc(S(=O)(=O)NC2CCN(c3ccnc(Nc4ccc(OC)cc4)n3)C2)cc1 (centres unmarked) [GSK1379737]	0	0	60	10	0	0	28	0	0	0	0	0	0	0	12	28	5	4	0	0
COc1cc2c(Nc3cccc(NC(=O)c4ccccc4)c3)ncnc2cc1OCCCN1CCOCC1 [GSK223810]	0	7	2	24	0	16	90.8	38	10	24	0	31	0	8	34	14	0	9	0	9
O=C(Nc1ccccc1F)NC1CCN(c2ccnc(Nc3ccc(F)cc3)n2)C1 (centres unmarked) [GSK1379722]	0	17	27	0	15	19	8	24	0	15	0	0	98.7	0	11	16	22	6	0	20
CS(=O)(=O)CCNCc1nc(-c2ccc3ncnc(Nc4ccc(OCc5cccc(F)c5)c(Cl)c4)c3c2)cs1.Cl [GW583340]	0	0	0	0	0	1	0	10	0	17	2	42	6	1	5	0	0	10	0	0
COC(=O)c1c(-c2ccccc2)c2cc(Cl)ccc2c(=O)n1Cc1ccc(S(C)(=O)=O)cc1	0	16	1	0	0	49	2	0	29	0	0	0	13	4	6	0	0	0	5	8
